TbREL1 inh = TbREL1 inhibition, primary screen | P86926 | TbREL1 RNA ligation, FRET fluorescence | inhibition, % at 9.66 µM | 89,000 compounds, 0.49% hits | AID 1117264;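 active means inhibition above the mean inhibition across all screened compounds plus 3 SD, cut at about 11% in these data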
Target sequence (P86926 whole entry, looked up): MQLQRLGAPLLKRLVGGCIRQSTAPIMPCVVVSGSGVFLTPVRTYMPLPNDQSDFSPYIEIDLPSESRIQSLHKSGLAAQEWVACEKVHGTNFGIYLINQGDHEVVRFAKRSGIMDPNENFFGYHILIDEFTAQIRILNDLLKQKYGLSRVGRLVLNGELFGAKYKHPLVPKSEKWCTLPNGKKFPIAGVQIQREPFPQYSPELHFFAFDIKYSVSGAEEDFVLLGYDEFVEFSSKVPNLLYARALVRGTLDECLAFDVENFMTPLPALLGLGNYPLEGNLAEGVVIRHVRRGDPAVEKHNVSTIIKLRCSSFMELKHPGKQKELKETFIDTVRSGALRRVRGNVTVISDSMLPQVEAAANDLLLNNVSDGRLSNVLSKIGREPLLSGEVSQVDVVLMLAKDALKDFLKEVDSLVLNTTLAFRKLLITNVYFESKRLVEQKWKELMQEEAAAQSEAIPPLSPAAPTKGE
TbREL1 conf = TbREL1 inhibition, confirmation; shares compounds with TbREL1 inh; TbREL1 RNA ligation, FRET fluorescence; inhibition, % at 9.66 µM; 390 compounds, 37% hits; AID 1117282;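 active means mean inhibition across replicates above a set limit taken from the earlier primary screen, cut at about 11% in these data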
Large screens that a line does not name were inactive (follow-up assays come after a bar, where shown). Many of the other results were omitted from the sample, so hits are more common in it than they were.

O=C(NCc1c(F)cccc1F)C1CCCN(c2ncccn2)C1 (stereo not drawn)	none
C[C@@H]1CCCN1c1cccc2c1S(=O)(=O)N1CC[C@@H](C1)O2	none
Cc1ccc(OCCN2C(=O)C(=O)c3cc(C)ccc32)cc1	TbREL1 inh 12 | TbREL1 conf inactive
O=C(C[n+]1cc(-c2ccc(F)cc2)n2c1CCC2)Nc1nc(-c2ccc(F)cc2)cs1	none
COC(=O)C1=C(C)N(Cc2ccccc2C(F)(F)F)C(=NCc2cccc(C(F)(F)F)c2)NC1c1ccc(C(F)(F)F)cc1 (stereo not drawn)	TbREL1 inh 18 | TbREL1 conf 20
Nc1ccc(-c2nc3ccc([N+](=O)[O-])cc3[nH]2)cc1	none
CC1CN(c2nc3ccccc3nc2SCC(=O)N2CCN(S(=O)(=O)c3ccc(F)cc3)CC2)CC(C)O1 (stereo not drawn)	none
c1ccc(CCNCCOc2ccccc2)cc1	none
O=C(OCC(=O)c1ccc(Cl)s1)c1ccc(CO)cc1	none
CCS(=O)(=O)n1nc(-c2ccc(Cl)cc2)nc1N	none
NC(Cc1ccc(C(F)(F)F)cc1)c1csc(NC(=O)Nc2ccccc2Cl)n1 (stereo not drawn)	none
CC(Nc1cc(N2CCNCC2)ccc1[N+](=O)[O-])c1ccccc1 (stereo not drawn)	none
CCOc1ccc(C(=O)CSc2nnc(SCc3ccc(Cl)cc3)s2)cc1	none
O=S(=O)(CC1NCCc2ccccc21)NCc1ccc(F)cc1 (stereo not drawn)	none
COc1cc(NC(=O)C2CCCN(S(=O)(=O)c3ccc(Cl)s3)C2)cc(OC)c1 (stereo not drawn)	none
O=C(O)c1cc(N2C(=O)C=CC2=O)cc(N2C(=O)C=CC2=O)c1	TbREL1 inh 85 | TbREL1 conf 30
CCOC(=O)[C@@]12CCCC3=C1N(CCC3)C(=O)[C@H]2CC(=O)NCc1cccc(C(F)(F)F)c1	none
COc1ccc(OC)c(S(=O)(=O)N2CCCCC2C(=O)N2CCCN(C)CC2)c1 (stereo not drawn)	none
CC(C)c1ccc(NC(=O)Nc2nc(C(N)CCc3ccccc3)cs2)cc1 (stereo not drawn)	none
COc1ccc(CC(=O)N2CCN(C(=O)c3ccc4nc(C)n(C5CCCC5)c4c3)CC2)cc1	none
Cc1cc(NS(=O)(=O)c2ccc3c(c2)CCC(=O)N3)ccc1Cl	none
Cc1ccc(NC(=O)Cc2ccc(F)cc2)c(S(=O)(=O)N2CCOCC2)c1	none
CC1CN(S(=O)(=O)c2ccc(C(=O)Nc3ccc(S(=O)(=O)N4CCOCC4)cc3)cc2)CC(C)O1 (stereo not drawn)	none
CC(C)(C)OC(=O)NC(Cc1ccccc1)C1CC(C#N)C(=O)O1 (stereo not drawn)	none
O=C(Nc1ccon1)c1ccc(S(=O)(=O)N2CCOCC2)cc1	TbREL1 inh 13 | TbREL1 conf inactive
Cc1cc(NS(=O)(=O)c2ccc(NC(=O)CSc3nnc(-c4ccco4)n3-c3ccc(Cl)cc3)cc2)nc(C)n1	none
O=C(Cc1csc(N2CCOCC2)n1)N/N=C/c1ccc(O)c(O)c1O	TbREL1 inh 12 | TbREL1 conf 35
O=C(NCc1ccccc1)N1CCN(Cc2nc3ccccc3c(=O)[nH]2)CC1	none
CCC(C#Cc1ccccc1)NCc1ccc(OC)cc1OC (stereo not drawn)	none
CN(C)CCCN(C(=O)c1ccc(S(=O)(=O)N2CCc3ccccc32)cc1)c1nc2ccc(Cl)cc2s1	none
COC[C@H]1CCCN1c1cccc2c1S(=O)(=O)N1CC[C@@H](C1)O2	none
Cc1ccc2nc(N(CCCN(C)C)C(=O)c3ccc(S(=O)(=O)N4CCc5ccccc5C4)cc3)sc2c1	none
COC(=O)C1=C(C)N(Cc2ccccc2C(F)(F)F)C(=NCc2ccc(OC)cc2)NC1c1ccc(Cl)cc1 (stereo not drawn)	TbREL1 inh 12 | TbREL1 conf 16
COc1cccc(NC(=O)Nc2nc3ncccn3c2-c2ccc(C(F)(F)F)cc2)c1	none
O=C1N/C(=N/N=C/c2ccco2)SC1Cc1ccccc1 (stereo not drawn)	TbREL1 inh 11 | TbREL1 conf inactive
CC(C)(N[C@@H](Cc1c[nH]c2ccccc12)C(=O)NCCc1c[nH]c2ccccc12)C(=O)NC1CCCCC1	none
Clc1ccc(CN=C(Nc2ccccc2)NC2CCCCC2)cc1	TbREL1 inh 13 | TbREL1 conf 15
O=C(Cn1cnc2c(OCc3ccccc3)ncnc21)NCCN1CCOCC1	none
O=C1C(Cc2ccccc2)S/C(=N/N=C/c2ccco2)N1c1ccccc1 (stereo not drawn)	none
COC(=O)c1ccc(N2C(=O)CC(Sc3n[nH]c(C)n3)C2=O)cc1 (stereo not drawn)	none
CN(C)CCCN(C(=O)c1ccc(S(=O)(=O)N2CCCC2)cc1)c1nc2ccc(Br)cc2s1	none
CN(C)CCCN(C(=O)c1ccc(S(=O)(=O)N2CCc3ccccc32)cc1)c1nc2ccc(F)cc2s1	TbREL1 inh 12 | TbREL1 conf inactive
Cc1nc2cc(C(F)(F)F)ccc2n1CCNc1nc(-c2ccc([N+](=O)[O-])c(Cl)c2)cs1	none
CN(C)CCCN(C(=O)c1ccc(C(=O)c2ccccc2)cc1)c1nc2cc3c(cc2s1)OCCO3	TbREL1 inh 12 | TbREL1 conf inactive
COc1ccc(-c2cc(C(=O)N3CCCC3)no2)cc1	none
CC(C)N1CCCCC(NC(=O)c2ccccc2)C1=O (stereo not drawn)	none
C(=N\Nc1nncc2ccccc12)/c1cccnc1	none
O=C(Nc1cccs1)OC1CC2CC1[C@H]1CCCCN1C2 (stereo partly drawn)	none
COC(=O)C1=C(C)N(Cc2ccc(Cl)cc2)C(=S)NC1c1cccc(OC)c1 (stereo not drawn)	none
COCCCNCCCCOc1c(Cl)cc(C)cc1Br	TbREL1 inh 12 | TbREL1 conf inactive
CCNc1nc(N)c([N+](=O)[O-])c(Nc2cccc(Cl)c2)n1	none
Cc1ccc(S(=O)(=O)N2CCN=C2SCc2ccc(Cl)c(Cl)c2)cc1	none
COC(=O)C1=C(C)N(Cc2ccccc2)C(=O)N[C@H]1c1ccccc1	none
COC(=O)c1ccc(NC(=O)COc2ccc(N(C)S(=O)(=O)c3ccc(C)cc3)cc2)cc1	none
COC(=O)[C@]12C[C@H](CC(=O)NCCCN3CCCC3=O)C(=O)N(Cc3cccc4ccccc34)C1=C[C@H](C(C)C)O[C@@H]2C1CC1	none
Cc1ccc(OCCn2c(=O)sc3ccccc32)cc1	none
COc1ccc(Cl)cc1N(CC(=O)N1CCCC1)S(=O)(=O)c1ccc(C)cc1	TbREL1 inh 12 | TbREL1 conf inactive
COc1ccc2nc(C)cc(Nc3ccccc3O)c2c1	none
CCc1ccc(OCCOCCN2CCN(C)CC2)cc1	TbREL1 inh 16 | TbREL1 conf inactive
O=C(/C=C/c1cccc([N+](=O)[O-])c1)Nc1cc(C(=O)O)cc(C(=O)O)c1	none
CCc1ccc(NC(=O)C[n+]2cc(-c3ccc(C)cc3)n3c2CCC3)cc1	TbREL1 inh 13 | TbREL1 conf 14
COC(=O)C1=C(C)N(Cc2ccc(F)cc2)C(=S)NC1c1ccccc1 (stereo not drawn)	none
COc1cc(OC)cc(-c2c(Sc3ccccc3)c3cc(-c4ccc(OC)c(F)c4)ccc3n2C)c1	none
CC(C)(C)c1ccc(S(=O)(=O)N2CCCC(C(=O)N3CCN(Cc4ccccc4)CC3)C2)cc1 (stereo not drawn)	none
O=[N+]([O-])c1ccc2[nH]nc(-c3ccccc3)c2c1	none
CC(C)(C)NC(=O)Cn1c(=O)oc2ccc(Cl)cc21	TbREL1 inh 59 | TbREL1 conf inactive
COC(=O)CCc1c[nH]c2ccc([N+](=O)[O-])cc12	none
CC(C)C(N)c1csc(NC(=O)Nc2ccccc2C(C)(C)C)n1 (stereo not drawn)	TbREL1 inh 13 | TbREL1 conf inactive
CCOC(=O)C1CCN(C(=O)CN(c2cc(Cl)ccc2OC)S(=O)(=O)c2ccccc2)CC1	none

Assay outcomes as filed in PubChem.
